Experimental data taken from PubChem BioAssay AID1347426 (Functional Genomics Laboratory (NCATS/FGL), 2020).
Out of some 31,000 sequences screened, about 1,400 (4.5%) were called active. Shown is part of a subset that was picked to be rich in actives. Unmarked numbers belong to inactive results.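 How the source made its calls: active means median seed-adjusted z-score above 1 or below -1; inactive means the rest.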

Assay: Novel Modifiers of Survival Motor Neuron (SMN) Protein: Gene Identification via Genome-wide siRNA Screen;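 further: luminescence tracks full-length SMN protein made from the SMN2 reporter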
Conditions: HEK293T SMN2-luciferase reporter, siRNA knockdown, 72 h; actives lie on both sides
In short: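 Each of three siRNAs per gene is reverse-transfected (1 pmol) into reporter HEK293T cells whose luciferase output tracks SMN protein level. After 72 h culture, ONE-Glo luminescence is control-normalized, log10-transformed and MAD-standardized; Common Seed Analysis deprioritizes seed-driven hits.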

Sequence	median seed-adjusted z-score
GCACUAUAUGAAUACGCAATT against AUP1	0.305
UGAGAUCGCUGUCAUGUUATT against PSMD10	0.265
GCUUUACAGAAAGCCGUGATT against STRADB	0.21
GGCUGUACAUAGUCCUUUUTT against SNRPB	-3.17 (active)
CACCUUAACUUCAUCAACATT against SCN4A	-0.681
CGUCAUCCCUCAACAAGAATT against ATP2B2	1.37 (active)
UGGAGAGACUUAUCCAAGATT against CKMT1B	-0.929
CCCUGGAUGUCCUAUCUGATT against SLC2A1	-0.349
GCUUCACCCUGGCUAGAAATT against ECHDC2	-0.0827
UCCCAAACCUUCACCAUCATT against THAP8	-0.872
CAGUGGAAAUAAUUACGUUTT against MDH1B	-1.13 (active)
GGAAGAUUCAGUUAACAUUTT against NUDT3	0.674
CAAUUCUUGUCAUUUGAAATT against SLC25A19	-0.104
GUCUGAAUGUCGAAGAGAATT against G3BP1	-0.593
CCAUGGAUGAGACUCCGUATT against PPP1R10	1.41 (active)
CAGUUGCCUAUAUCCUAUATT against TDRKH	-0.434
GCUUUGUGAACGACAAUUATT against RABGGTB	-0.856
GAUAUUUGAUUGAUGUAGATT against DUSP11	-0.0184
CCUCCUCGAUGCCUACAAATT against DIO2	-0.549
GCCUGACUGUAACACCCAATT against TXN2	0.87
CAUUCACGGAGAUAAGAAATT against ALDH1L1	0.0289
GUCUCGCUGUGAUAGAUCATT against ELN	-0.149
GCACUCUGAAGAUCGAAUATT against HNRNPL	1.04 (active)
GUGCUAACUCAAUUCCAUATT against SSBP3	0.00592
GCUUACGGCUUGUACCUGATT against SFRS17A	-0.389
CGCAACUCUUUACACCGUATT against SAMHD1	-1.33 (active)
GGAGAGUUAAGAUCAAUGUTT against KCNB2	1.22 (active)

Sequence	median seed-adjusted z-score
GCUUUUGAACUAUUUGAUATT against CETN3	-0.0815
GAAGGAGCAGGAUUACCAATT against TMED4	-0.895
AGAAAGCUUUGGGCAAAUATT against EEF1B2	0.388
GGCACGUUUUACGACAGAATT against CHEK2	0.585
GCAUUUGUUUGGGUUGCGATT against MTF2	0
GUGUGGUAGCUAUUGACAATT against TSC22D1	0
ACACCUGCCUGGUAGAGAATT against FGFR4	0.0825
CGAUGGACUAAGUAAUAUATT against KPNA4	0.457
GAGCAGAAAUUAUUCGUUATT against PGDS	0.02
CAGCUGUAGUUCUAACUAUTT against ZNF23	-0.106
GAGGCUCGGUAAUCAAUGATT against DERL1	0.22
CGUUCUAUCAACAAACUCATT against EIF2S1	-0.175
GACCUUCCUAGUUUCCUGATT against GIPC1	0
GAAACAUCUGGUGCUAUUATT against KREMEN2	-0.0883
GGAUAUGGUUAAUAGGAGATT against SMC6	0.227
CCAGCAUCCCUAGCUCAGATT against SYVN1	-1.41 (active)
CAUUAACCAGUGAACGCAATT against AADAT	0.0891
GCAAUUCCCAAGAUCCUUATT against LAMB1	1.07 (active)
CCUUCUCCGUGAUUGAGGATT against LGI4	-0.239
GAAUCUUGCCCGUCUAUAATT against RSC1A1	0.438
GACCAGAUGUGGACAAUCATT against TAF6	-1.36 (active)
GGCGAGGCUUUAUAGUUGATT against ZNF589	-0.0897
GCAUCACACUCACAUCCCATT against DNASE2	-1.23 (active)
UGACCUUUCCUAUCUAUAATT against MCART6	0.714
CCGGGACAGUGACAUCAUATT against ENDOD1	-0.138
GGAGAUUCAGAUCCUCAAATT against JAK3	-0.0926
GGACCUCAAAGUUGUCUAUTT against AP1S1	-1.04 (active)
